Screening data as filed in PubChem.
USP8 block = inhibitors of human USP8 deubiquitinase; purified USP8, Ub-rhodamine cleavage fluorescence, 30 min; hit rate 4.2% among 47,000; AID 1645853, 2021; Ubiquitin carboxyl-terminal hydrolase 8 (Homo sapiens), P40818; inhibition, % at 20 µM
USP30 inh = inhibitors of human USP30 deubiquitinase; Ubiquitin carboxyl-terminal hydrolase 30 (Homo sapiens), Q70CQ3; purified USP30, Ub-rhodamine cleavage fluorescence; inhibition, % at 25 µM; hit rate 5.3% among 47,000
USP17 block = inhibitors of human USP17 deubiquitinase; purified USP17, Ub-rhodamine cleavage fluorescence, 3 h; inhibition, % at 50 µM; hit rate 6.5% among 47,000; Ubiquitin carboxyl-terminal hydrolase 17-like protein 5 (Homo sapiens), A8MUK1
Target sequence (A8MUK1 whole entry, looked up): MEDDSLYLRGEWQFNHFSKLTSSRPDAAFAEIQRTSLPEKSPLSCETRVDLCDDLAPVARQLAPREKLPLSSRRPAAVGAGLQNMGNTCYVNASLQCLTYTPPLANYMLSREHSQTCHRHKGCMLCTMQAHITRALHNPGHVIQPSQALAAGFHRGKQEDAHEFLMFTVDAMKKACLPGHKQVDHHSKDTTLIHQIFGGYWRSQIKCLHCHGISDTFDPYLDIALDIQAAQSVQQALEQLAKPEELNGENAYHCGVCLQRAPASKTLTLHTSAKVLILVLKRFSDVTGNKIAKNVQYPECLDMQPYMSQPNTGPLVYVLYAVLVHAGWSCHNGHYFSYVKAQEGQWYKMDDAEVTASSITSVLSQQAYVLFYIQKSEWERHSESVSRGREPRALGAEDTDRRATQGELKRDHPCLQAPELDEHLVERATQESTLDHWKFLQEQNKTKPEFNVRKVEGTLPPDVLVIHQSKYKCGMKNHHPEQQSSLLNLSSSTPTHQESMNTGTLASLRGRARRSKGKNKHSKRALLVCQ
USP28 inh = inhibitors of human USP28 deubiquitinase | Ubiquitin carboxyl-terminal hydrolase 28 (Homo sapiens), Q96RU2 | purified USP28, Ub-rhodamine cleavage fluorescence, 30 min | inhibition, % at 25 µM | hit rate 3% among 47,000
* marks the source's active call; other numbers are inactive results; · = no result shown. Rows were chosen to be rich in hits. Some 13% of all compounds tested hit in one or more screens of this group. No stated cut-off is given here; in the data, active means inhibition above about 30%; inactive means the rest.

SMILES | USP8 block | USP30 inh | USP17 block | USP28 inh
O=C1Nc2ccccc2C(=O)N2CCCC12 (configuration not stated) | -0.9 | 19.2 | 10.8 | 9.7
CS(=O)(=O)c1ccc2nc(N(Cc3ccccc3)C(=O)c3cccc(Oc4ccccc4)c3)sc2c1 | 7.5 | -8.7 | -0.6 | -1.0
Cc1ccc(NC(=O)Cn2cnc(-c3noc(-c4cccnc4)n3)c2)cc1 | -3.6 | 2.5 | -0.6 | 0.6
COc1ccc(NC(=O)CC(=O)c2ccc([N+](=O)[O-])cc2)cc1S(=O)(=O)Nc1ccc(Cl)cc1 | 57.8* | 60.5* | 38.0* | 25.7
CCc1nccn1Cc1nc(-c2ccc(Cl)cc2)no1 | 5.6 | -14.6 | -2.7 | 42.8*
Cc1nc(-c2ccccc2)sc1C(=O)CSc1ccc(F)cc1 | 20.4 | 32.0* | 14.4 | 20.5
COc1ccc(NC(=O)CSc2nnc3n(-c4ccccc4)c(=O)c4c5c(sc4n23)CN(C)CC5)cc1 | -6.5 | -4.8 | -4.1 | 17.2
CC(=O)N1CCCN(C(=O)C2CCC3(CC2)CN(C)C(=O)c2ccccc2O3)CC1 (configuration not stated) | 9.4 | 13.2 | 3.7 | 7.4
COCCn1c(CN2CCC(C)CC2)nc2c1c(=O)n(C)c(=O)n2C | -3.9 | -8.8 | -4.6 | -9.0
CCOC(=O)c1ccc(NC(=O)C[n+]2cc(-c3ccc(Cl)cc3)n3c2CCC3)cc1 | 5.5 | 51.4* | 8.9 | 34.8*
COc1ccc(C(=O)c2c[nH]cc2-c2ccc(C)cc2)cc1OC | -2.8 | 13.0 | 31.2* | -2.6
O=C(c1ccc[nH]1)N1CCCC1c1noc(C2CC2)n1 (configuration not stated) | -10.0 | 0.0 | -11.2 | -0.9
O=CNC1(C(=O)Nc2ccc(Br)cc2)CCCCC1 | 18.3 | 7.2 | 8.8 | 4.4
COc1ccc(-n2nnnc2CN2CCN(S(=O)(=O)c3ccc(F)cc3)CC2)cc1 | 0.2 | 1.9 | 33.6* | -6.0
CCc1noc(C2(NC(=O)C3CCCC3)CCCCC2)n1 | 24.2 | 12.9 | 4.9 | 4.0
COc1ccc(CCNC(=O)Cn2c(=O)n(CCCCC(=O)NCc3ccc4c(c3)OCO4)c(=O)c3ccccc32)cc1OC | -3.4 | 21.5 | 27.8 | -0.2
CCNC(=O)C1(Cc2cc(-c3ccc(C)cc3)no2)CCCN(C(=O)C2CCCC2)C1 (configuration not stated) | -0.7 | -43.9 | -7.2 | -10.7
COc1ccc(NC(=O)Cn2c(CS(=O)(=O)c3ccc(C)cc3)nc3ccccc32)cc1 | 10.8 | 50.7* | 23.8 | 1.6
O=C(c1cc(-c2cccnc2)n[nH]1)N1CCN(CCOc2ccc(Cl)cc2)CC1 | 0.0 | -2.9 | -19.7 | -8.4
COc1ccc(C(C(=O)NCc2ccccc2)N(Cc2ccc(F)cc2)C(=O)CCN2CCc3ccccc32)cc1 (configuration not stated) | 8.1 | -42.2 | 0.0 | -13.1
Cc1cc2nc(-c3ccc(SCc4ccccn4)nc3)[nH]c2cc1C | 5.5 | 26.1 | 57.0* | 23.8
COc1cccc(NC(=O)c2c(O)c3ccccc3n(CC(C)C)c2=O)c1 | 85.4* | -3.2 | 14.9 | -7.3
CCc1nc2c(NC(=O)Nc3cccc(C(=O)OC)c3)cccn2n1 | 0.4 | -2.7 | 4.2 | 50.2*
O=C(CN1C(=O)CSc2cccn2-c2ccccc21)NCc1ccc(Cl)cc1 | -78.3 | 9.7 | 39.6* | 20.8
COc1ccccc1-n1c(CNC(=O)c2ccc(S(=O)(=O)N3CCOCC3)cc2)nnc1SCC(=O)N1CCCc2ccccc21 | -9.1 | 4.7 | 7.3 | 3.5
SMILES | USP8 block | USP30 inh | USP17 block | USP28 inh
O=C(CCc1ccccc1)N1CCN(c2cc(-c3cccnc3)[nH]n2)CC1 | 6.0 | 30.0* | 15.9 | 14.3
O=C(c1ccco1)C1C2C(=O)N(c3ccc(Br)cc3)C(=O)C2C2c3ccccc3C=CN12 (configuration not stated) | 46.1* | -298.1 | 2.2 | -13.2
COc1ccccc1NC(=O)COc1cc(C)nc(-c2ccc(C)cc2)n1 | 19.3 | 62.0* | 56.2* | 19.5
Nc1cc2nc3ccccc3oc-2cc1=O | -8.7 | -60.5 | 45.2* | 5.9
Cc1ccc(C)c(NC(=O)CSc2nnc(Cc3cccc4ccccc34)n2C)c1 | -17.6 | -0.1 | -13.5 | 44.9*
O=C(CCc1ccccc1)Nc1cc(F)c2nc(N3CCOCC3)ccc2c1 | 45.8* | -2.3 | 15.6 | 2.5
Cc1ccc(Cl)cc1-n1nnc(C(=O)Nc2ccccc2)c1C | 12.7 | 20.5 | 12.5 | 24.6
COc1cccc(CN2CCN(c3ccc(F)cc3)C2=O)c1 | -4.3 | 5.8 | -4.5 | 40.3*
NS(=O)(=O)c1ccc(CCNC(=O)Cc2cc(-c3ccc(F)cc3F)on2)cc1 | 40.4* | -8.4 | 8.4 | 21.6
COc1ccc(OC)c(NC(=O)CNC(=O)c2cc3c(OC)cccc3[nH]2)c1 | 30.2* | 25.6 | 63.6* | 22.3
COc1cc(NC(=O)Cn2c(=O)n(CC3CCC(C(=O)NC4CCCC4)CC3)c(=O)c3ccccc32)cc(OC)c1 (configuration not stated) | 8.7 | 43.7* | 60.9* | 28.2
Cc1nn(-c2ccccc2)c2c1c(C)c(CCC(=O)NCc1ccc(F)cc1)c(=O)n2C | -3.8 | 20.7 | 36.6* | -0.4
CC(C)CCN1Cc2c(C(=O)NCc3ccccc3)ncn2-c2ccccc2S1(=O)=O | 18.3 | 41.9* | 18.5 | 23.4
O=C(Cn1ncc2c(N3CCCCCC3)ncnc21)NCc1ccccc1 | 11.6 | 70.2* | 28.9 | 25.8
CC1NC(=O)C(CC(N)=O)NC(=O)C(C(C)O)NC(=O)C(Cc2ccc(O)cc2)NC(=O)C(C(C)C)NC(=O)C(NC(=O)CC(O)CCCCCCCCCCCCN=C(N)N)C(C)OC1=O (configuration not stated) | -20.3 | 86.2* | 33.8* | 86.9*
CN1CC(=O)N(C2CCCNCC2)Cc2c(NCC3CC3)ncnc21 (configuration not stated) | -55.3 | 0.2 | -17.1 | -8.0
CCOc1ccccc1NC(=O)COc1cc(OC)ccc1C(=O)c1ccccc1 | 7.8 | 20.2 | 9.8 | 56.3*
FC(F)(F)c1cccc(Nc2nnc(-c3cccnc3)s2)c1 | -20.6 | 21.7 | 50.2* | -2.4
Cc1cccc(OCCCSc2nc3ccc(C)cc3[nH]2)c1 | 4.5 | 24.1 | 22.5 | 28.1
Cc1ccc(-c2n[nH]c3c2CN(C(=O)c2ccccn2)CC3)cc1 | -31.1 | 12.7 | 1.8 | 0.0
C[C@H](CCC(=O)O)[C@H]1CCC2C3CCC4C[C@H](O)CC[C@]4(C)C3C[C@H](O)[C@@]21C (some centres not stated) | 1.5 | 17.5 | -9.6 | 7.1
O=c1c(O)c(-c2ccc(O)c(O)c2)oc2cc(O)cc(O)c12 | 17.9 | 81.0* | 97.3* | 98.4*
CC(C)=CCc1c2c(c3occ(-c4ccc(O)c(O)c4)c(=O)c3c1O)C=CC(C)(C)O2 | 25.7 | 78.7* | 85.9* | 68.9*
COCCN1CCO[C@H]2CN(C(=O)c3ccccc3C)C[C@H]21 | -39.7 | 0.0 | -5.6 | -2.2
Cc1ccc(C(=O)CSc2nnc(CC(=O)Nc3ccccc3F)n2C)cc1 | -9.1 | -0.3 | -10.3 | 1.5
SMILES | USP8 block | USP30 inh | USP17 block | USP28 inh
Cc1occc1-c1nnc(SC(C)C(=O)Nc2ccccc2)o1 (configuration not stated) | 0.1 | 0.3 | -2.6 | 0.0
Cc1ccc(NC(=O)CSc2nnc(-c3cnccn3)n2Cc2ccco2)cc1 | 0.4 | · | 53.4* | ·
CCOC(=O)c1noc2nc(C)nc(NCc3ccc(OC)cc3)c12 | 40.4* | -11.4 | · | -5.9
Cc1ccc(C(=O)N2CC(C(=O)NC3CCCC3)C3(CCOCC3)C2)cc1 (configuration not stated) | 8.9 | 23.4 | 6.9 | 15.4
COc1ccc(CC(=O)Nc2ccccc2C(=O)Nc2ccc(C(=O)O)cc2)cc1 | 15.1 | 13.4 | 8.1 | 7.7
Cc1ccc(C)c(Cn2cnc3c(nnn3-c3cccc(F)c3)c2=O)c1 | 53.6* | -41.4 | · | -16.1
